Assay [1] can be described thus: qHTS assay to identify small molecule antagonists of the glucocorticoid receptor (GR) signaling pathway - cell viability counter screen (AID 720693; note: nearly all actives have a fitted effect of over 55% in size). (Quantitative high-throughput screening tests each substance at several concentrations.)
A short description of assay [2]: qHTS assay for identifying genotoxic compounds that show differential cytotoxicity against isogenic chicken DT40 cell lines with known DNA damage response pathways - wild type cell line (AID 743012). Note: nearly all actives have a fitted effect of over 60% in size. Note: potency is the fitted concentration of half-maximal effect. Put shortly:
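Viability of DNA repair-proficient chicken DT40 cells was assessed by CellTiter-Glo luminescence following 40 h compound exposure at 37 C/5% CO2.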

Assay [3] can be described thus: qHTS assay for identifying genotoxic compounds that show differential cytotoxicity against isogenic chicken DT40 cell lines with known DNA damage response pathways - Rad54/Ku70 mutant cell line (AID 743015). Note: nearly all actives have a fitted effect of over 60% in size. Note: potency is the fitted concentration of half-maximal effect.
A short description of assay [4]: qHTS assay to identify small molecule antagonists of the androgen receptor (AR) signaling pathway - cell viability counter screen (AID 743033; note: nearly all actives have a fitted effect of over 45% in size).
Assay [5] can be described thus: qHTS assay to identify small molecule antagonists of the androgen receptor (AR) signaling pathway using the MDA cell line - cell viability counter screen (AID 743041; note: nearly all actives have a fitted effect of over 45% in size). The procedure, abridged:
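In this qHTS counter assay, fluorescence intensity after CellTiter-Fluor addition indicated viability of MDA-kb2 AR-luc cells given compounds and R1881 for 16 h at 37C.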

Assay [6] concerns thyroid hormone receptor (rat, GH3 cells). The assay is described as follows: qHTS assay to identify small molecule agonists of the thyroid receptor (TR) signaling pathway (AID 743066; calls by dose curve).
Assay [7] concerns the target Estrogen receptor (Homo sapiens) (UniProt P03372). In words: qHTS assay to identify small molecule antagonists of the estrogen receptor alpha (ER-alpha) signaling pathway (AID 743069; active = well fitted curve in the direction sought with a large enough effect in the signal ratio in the repeat runs, not every such curve was filed as active; the % refers to the signal ratio). Put shortly:
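A 17beta-estradiol challenge was applied right after compound transfer to ER-alpha-UAS-bla HEK293 cells previously kept in charcoal-stripped serum. Plates stood 18 hr at 37C and 5% CO2; fluorescence was read following 2 hr FRET substrate loading at room temperature.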

Assay [8] can be described thus: qHTS assay to identify small molecule antagonists of the estrogen receptor alpha (ER-alpha) signaling pathway - cell viability counter screen (AID 743074; calls by dose curve;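 note: HEK293 cells carrying ER-alpha-UAS-bla reporter stimulated with 17beta-estradiol; nearly all actives have a fitted effect of over 45% in size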).
Assay [9] deals with Estrogen receptor (Homo sapiens) (UniProt P03372). The assay is described as follows: qHTS assay to identify small molecule agonists of the estrogen receptor alpha (ER-alpha) signaling pathway (AID 743075; calls by dose curve;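 note: HEK293 GripTite cells with ER-alpha and UAS-driven beta-lactamase reporter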; note: potency is the fitted concentration of half-maximal effect).
Estrogen receptor (Homo sapiens), sequence (P03372 whole entry, looked up): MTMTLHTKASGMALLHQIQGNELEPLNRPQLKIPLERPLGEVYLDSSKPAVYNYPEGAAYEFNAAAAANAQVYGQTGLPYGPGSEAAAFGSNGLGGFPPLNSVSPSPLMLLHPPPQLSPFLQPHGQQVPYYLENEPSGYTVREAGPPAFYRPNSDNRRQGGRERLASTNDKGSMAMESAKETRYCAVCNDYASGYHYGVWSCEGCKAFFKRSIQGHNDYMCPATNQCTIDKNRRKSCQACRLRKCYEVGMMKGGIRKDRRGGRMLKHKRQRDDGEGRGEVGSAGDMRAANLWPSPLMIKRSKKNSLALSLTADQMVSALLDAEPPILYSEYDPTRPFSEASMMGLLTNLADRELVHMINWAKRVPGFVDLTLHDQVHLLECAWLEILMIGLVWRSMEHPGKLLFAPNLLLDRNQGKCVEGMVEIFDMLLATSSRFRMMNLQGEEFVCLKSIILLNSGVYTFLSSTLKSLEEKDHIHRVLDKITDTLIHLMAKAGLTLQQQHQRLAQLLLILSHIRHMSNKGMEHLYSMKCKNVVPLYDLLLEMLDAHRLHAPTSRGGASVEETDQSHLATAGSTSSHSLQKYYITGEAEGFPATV
The target is the same in assay [10]. In words: qHTS assay to identify small molecule agonists of the estrogen receptor alpha (ER-alpha) signaling pathway using the BG1 cell line (AID 743079). Note: nearly all actives have a fitted effect of over 20% in size. Note: potency is the fitted concentration of half-maximal effect.
The nature of assay [11]: qHTS assay to identify small molecule antagonists of the estrogen receptor alpha (ER-alpha) signaling pathway using the BG1 cell line (AID 743080; calls by dose curve;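 note: BG1 cells stimulated with 17beta-estradiol alongside compound; series mostly up to about 70 µM; nearly all actives have a fitted effect of over 25% in size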). Put shortly: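 BG1-Luc-4E2 cells (endogenous full-length ER-alpha, 4xERE luciferase) hormone-starved 5 days in charcoal-stripped FBS, plated 4,000/well for 24 h, then compound plus 17beta-estradiol for 21.5 h at 37 C; ONE-Glo luminescence read.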

The nature of assay [12]: qHTS assay to identify small molecule antagonists of the estrogen receptor alpha (ER-alpha) signaling pathway using the BG1 cell line - cell viability counter screen (AID 743081).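 Note: compound given together with 17beta-estradiol as the ER stimulus; series mostly up to about 70 µM; nearly all actives have a fitted effect of over 45% in size.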
The target of assay [13] is Aromatase (Homo sapiens) (UniProt P11511). The assay is described as follows: qHTS assay to identify aromatase inhibitors (AID 743083). Note: series mostly up to about 70 µM; nearly all actives have a fitted effect of over 55% in size.
Aromatase (Homo sapiens), sequence (P11511 whole entry, looked up): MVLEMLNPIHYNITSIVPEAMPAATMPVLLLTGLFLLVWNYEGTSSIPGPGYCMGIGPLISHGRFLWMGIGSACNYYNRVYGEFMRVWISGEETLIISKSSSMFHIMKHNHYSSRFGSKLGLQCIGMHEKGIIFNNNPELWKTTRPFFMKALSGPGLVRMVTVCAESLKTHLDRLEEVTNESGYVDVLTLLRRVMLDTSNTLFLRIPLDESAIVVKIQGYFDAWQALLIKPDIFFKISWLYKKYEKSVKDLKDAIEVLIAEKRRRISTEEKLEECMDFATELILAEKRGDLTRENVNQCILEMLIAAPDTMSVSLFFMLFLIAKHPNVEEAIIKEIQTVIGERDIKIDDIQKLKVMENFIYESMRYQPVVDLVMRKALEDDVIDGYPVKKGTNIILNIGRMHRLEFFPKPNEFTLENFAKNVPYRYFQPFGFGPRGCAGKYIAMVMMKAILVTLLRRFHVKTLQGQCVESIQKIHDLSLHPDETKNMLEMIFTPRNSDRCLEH
Assay [14] can be described thus: qHTS assay for identifying genotoxic compounds that show differential cytotoxicity against isogenic chicken DT40 cell lines with known DNA damage response pathways - Rev3 mutant cell line (AID 743014). Note: nearly all actives have a fitted effect of over 55% in size. Note: potency is the fitted concentration of half-maximal effect.
For assay [15], the target named is Androgen receptor (Homo sapiens) (UniProt P10275). The assay is described as follows: qHTS assay to identify small molecule agonists of the androgen receptor (AR) signaling pathway using the MDA cell line (AID 743040; note: nearly all actives have a fitted effect of over 20% in size). Put shortly:
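Cell-based luciferase reporter: MDA-kb2, MMTV promoter (AR + GR response elements). 16 h compound exposure at 37C; ONE-Glo, 30 min RT, luminescence.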

The target is the same in assay [16]. The assay is described as follows: qHTS assay to identify small molecule antagonists of the androgen receptor (AR) signaling pathway using the MDA cell line (AID 743042; note: nearly all actives have a fitted effect of over 55% in size). Put shortly:
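MDA-kb2 cells (human breast carcinoma, stably carrying an MMTV-luciferase reporter responsive to AR and GR) were plated at 3,000 cells/well and preincubated 5 hr at 37C, then given compound plus R1881 agonist for 16 h. ONE-Glo luminescence was read.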

Assay [17] is described as follows: qHTS assay to identify small molecule antagonists of the thyroid receptor (TR) signaling pathway - cell viability counter screen (AID 743064). Note: nearly all actives have a fitted effect of over 50% in size. The procedure, abridged: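 GH3.TRE-Luc cells, 4 h pre-plating; cpd + T3 1 nM final; 37 °C 23.5 h; CellTiter-Fluor 30 min; fluorescence read.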
A short description of assay [18]: qHTS assay to identify small molecule antagonists of the thyroid receptor (TR) signaling pathway (AID 743065). Put shortly:
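GH3.TRE-Luc rat pituitary cells carrying two TR response elements driving luciferase were plated for 4 h, given compound plus 1 nM T3 (final), and incubated 23.5 h at 37 C. ONE-Glo luminescence measured reporter inhibition; CellTiter-Fluor fluorescence tracked cytotoxicity.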

Inconclusive results are not listed. The source made the active and inactive calls. Unless noted, calls come from the whole dose curve; as a rule, active = well fitted curve in the direction sought with a large enough effect in the repeat runs; inconclusive = weak or mixed curves; inactive = no such curve, though single readings can be large; an effect the other way counts as inactive or inconclusive.

Androgen receptor (Homo sapiens), sequence (P10275 whole entry, looked up): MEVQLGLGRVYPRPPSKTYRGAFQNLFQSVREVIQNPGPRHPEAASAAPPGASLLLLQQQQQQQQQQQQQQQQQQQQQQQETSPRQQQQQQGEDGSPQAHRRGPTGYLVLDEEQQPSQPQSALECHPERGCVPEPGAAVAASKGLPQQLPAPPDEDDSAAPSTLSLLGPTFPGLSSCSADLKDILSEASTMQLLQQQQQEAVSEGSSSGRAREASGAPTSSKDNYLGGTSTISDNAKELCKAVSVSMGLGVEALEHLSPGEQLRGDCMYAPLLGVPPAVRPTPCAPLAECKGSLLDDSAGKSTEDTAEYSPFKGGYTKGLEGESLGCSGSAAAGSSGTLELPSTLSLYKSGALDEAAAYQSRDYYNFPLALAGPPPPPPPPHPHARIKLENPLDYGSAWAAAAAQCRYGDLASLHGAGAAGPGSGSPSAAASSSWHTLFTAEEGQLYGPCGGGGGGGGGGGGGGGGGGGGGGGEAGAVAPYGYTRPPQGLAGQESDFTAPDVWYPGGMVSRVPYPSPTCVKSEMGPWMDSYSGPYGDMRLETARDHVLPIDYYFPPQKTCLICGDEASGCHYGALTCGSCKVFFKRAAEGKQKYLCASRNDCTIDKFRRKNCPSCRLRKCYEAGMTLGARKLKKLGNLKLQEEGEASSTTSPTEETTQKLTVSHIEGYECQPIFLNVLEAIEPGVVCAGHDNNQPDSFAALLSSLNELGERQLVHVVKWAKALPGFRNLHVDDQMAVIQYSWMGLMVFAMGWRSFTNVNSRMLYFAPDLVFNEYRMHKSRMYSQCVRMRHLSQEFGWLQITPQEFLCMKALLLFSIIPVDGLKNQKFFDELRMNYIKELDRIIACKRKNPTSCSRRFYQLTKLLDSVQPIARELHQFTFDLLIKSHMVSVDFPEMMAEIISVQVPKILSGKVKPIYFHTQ

With `C=CCCl`, the Potency result in assay [1], in [2], in [3], in assay [4], in [5] and in [6] was “inactive” in each case. For the same compound, the Potency entry in [7], in assay [8], in assay [11], in [12] and in [13] was “inactive” each time. Moreover, the Potency in assay [9] was 57.6 µM [activator] (active); in assay [10] it was 32.1 µM (active).

For the compound `Nc1ccc([N+](=O)[O-])cc1[N+](=O)[O-]`, the Potency result in [1], in assay [4], in assay [15], in [16], in assay [6] and in assay [7] was “inactive” throughout. The Potency result in assay [8], in assay [9], in assay [10], in assay [11] and in assay [13] was “inactive” each time. For the same compound, the values for the Potency in assay [14] and in [3] were 53.1 µM (active) and 66.8 µM (active), respectively.

For the compound `COC(N)=O`, the Potency result in assay [1], in [3], in assay [4], in assay [17], in assay [18] and in assay [6] was “inactive” in each case. Also, the Potency result in assay [7], in assay [8], in assay [9], in assay [10], in assay [11] and in assay [12] was “inactive” in each case. Further, in assay [13], the Potency entry is “inactive”.

`CCOC(=O)C(Cl)C(C)=O` (centres undefined): the Potency entry in [1], in [3], in assay [5], in assay [17], in assay [6] and in assay [7] was “inactive” throughout. Further, the Potency result in assay [8], in assay [9], in assay [10], in assay [11], in assay [12] and in assay [13] was “inactive” in each case.

In the case of `CC(C)N(CCC(C(N)=O)(c1ccccc1)c1ccccn1)C(C)C` (centres undefined), the Potency result in [1], in assay [2], in [3], in [4], in assay [5] and in assay [17] was “inactive” in each case. For the same compound, the Potency result in assay [18], in assay [6], in assay [8], in assay [12] and in [13] was “inactive” in each case.

Turning to `CO[C@@H]1[C@H](OC(=O)NC(=O)CCl)CC[C@]2(CO2)[C@H]1[C@@]1(C)O[C@@H]1CC=C(C)C`, the Potency entry in assay [1], in assay [15], in assay [5], in assay [16], in assay [6] and in assay [8] was “inactive” throughout. Besides, the Potency entry in assay [10], in [11], in assay [12] and in assay [13] was “inactive” throughout. The Potency in [2] is 0.6 nM (active).

Consider `c1ccoc1`, for which the Potency entry in assay [1], in assay [2], in [3], in assay [4], in assay [5] and in assay [17] was “inactive” in each case. In addition, the Potency entry in assay [18], in assay [6], in assay [8], in [9], in assay [11] and in assay [12] was “inactive” throughout. Further, the Potency result in [13] is “inactive”.

`CC(C)(CCl)C(=O)Cl`: the Potency result in [1], in assay [3], in assay [4], in assay [18], in assay [6] and in [8] was “inactive” in each case. Besides, the Potency entry in assay [12] and in assay [13] was “inactive” each time.

As to `O=C(O)c1ccccc1C(=O)Nc1cccc2ccccc12`, the Potency entry in assay [1], in assay [4], in [5], in assay [6], in assay [8] and in assay [12] was “inactive” throughout. For the same compound, the Potency entry in [13] was “inactive”. For the same compound, in assay [14], the Potency was 54.5 µM (active).

Take `CCOP(=S)(Oc1ccc([N+](=O)[O-])cc1)c1ccccc1` (centres undefined): the Potency entry in [1], in assay [2], in assay [4], in assay [5], in assay [18] and in assay [6] was “inactive” in each case. Moreover, the Potency result in [7], in [8], in [9], in [11], in assay [12] and in assay [13] was “inactive” each time. Further, in [10], the Potency is 27.3 µM (active).

For `O=C(CBr)c1ccccc1`, the Potency entry in assay [1], in assay [4], in assay [5], in assay [17], in [18] and in assay [6] was “inactive” each time. Further, the Potency result in [7], in assay [8], in [9], in assay [11], in [12] and in [13] was “inactive” in each case. Moreover, the Potency is 61.5 µM (active) in [14] and 54.8 µM (active) in assay [10].

On to `CCOS(C)(=O)=O`, for which the Potency result in assay [1], in [2], in assay [3], in assay [4], in assay [6] and in assay [8] was “inactive” in each case. Further, the Potency result in assay [12] and in assay [13] was “inactive” throughout.

In the case of `CCCCNP(N)(N)=S`, the Potency result in [1], in [14], in assay [3], in assay [4], in assay [5] and in [6] was “inactive” in each case. For the same compound, the Potency entry in [7], in [8], in assay [9], in assay [11], in assay [12] and in assay [13] was “inactive” throughout.

The values are drawn from PubChem BioAssay (Tox21).
